Reference: PubChem BioAssay (NCATS)
Records with an inconclusive call do not appear. Active and inactive are the calls of the source. Unless noted, calls follow the shape of the dose curve; as a rule, active = well fitted curve in either direction with a large enough effect (not every such curve was filed as active); inconclusive = small, poorly fitted or top-dose-only effect, or another doubt; inactive = flat fitted curve, though single readings scatter.

Key:
[1] = biological target: Lysosomal acid glucosylceramidase (Homo sapiens) (UniProt P04062); assay: Glucocerebrosidase-p2 (AID 348; in the data active = potency below about 10 µM; also: potency is read from the fitted curve at half-maximal effect); conditions: purified GBA, blue fluorogenic substrate, 40 min
Sequence of Lysosomal acid glucosylceramidase (Homo sapiens) (P04062 whole entry, looked up): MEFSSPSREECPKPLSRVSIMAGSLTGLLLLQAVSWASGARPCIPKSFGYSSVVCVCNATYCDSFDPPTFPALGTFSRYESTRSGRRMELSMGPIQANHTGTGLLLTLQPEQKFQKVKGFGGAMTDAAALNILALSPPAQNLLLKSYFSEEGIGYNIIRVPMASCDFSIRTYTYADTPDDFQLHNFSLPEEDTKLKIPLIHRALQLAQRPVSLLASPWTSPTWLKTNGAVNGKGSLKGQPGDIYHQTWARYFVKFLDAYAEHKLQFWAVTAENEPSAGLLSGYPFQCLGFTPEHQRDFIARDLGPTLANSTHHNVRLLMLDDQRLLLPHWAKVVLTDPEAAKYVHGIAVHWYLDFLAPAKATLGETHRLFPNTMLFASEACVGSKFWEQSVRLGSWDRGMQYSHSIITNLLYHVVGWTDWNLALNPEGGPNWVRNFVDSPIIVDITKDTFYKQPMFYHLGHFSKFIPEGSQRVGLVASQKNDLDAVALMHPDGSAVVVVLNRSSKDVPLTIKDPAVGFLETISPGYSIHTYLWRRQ
How it was run: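 Compounds titrated from 0.6 nM upwards against 0.2 nM enzyme in pH 5.9 citric acid/KH2PO4, taurocholate, tween-20; blue fluorogenic substrate 80 uM, 40 min room temperature, stopped and read Ex 365/Em 440 for AC50.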

[2] = AP1 Signaling Pathway (AID 357); conditions: ME-180 AP-1-bla reporter, EGF-induced, beta-lactamase ratio, 5 h; at 7.69 µM (top of the series) unless noted; also: % is scaled to controls: 0 for no effect and ±100 for the full control effect
How it was run: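 Modulation of EGF-driven AP-1 transcription was assessed with a beta-lactamase reporter in ME-180 cells. Compound and EC50 EGF were co-incubated 5 hours at 37 °C before 2.5-hour CCF4 loading at room temperature and dual-emission reading.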

[3] = Stat Signaling Pathway (AID 446); conditions: ME-180 SIE beta-lactamase reporter, IL-6 stimulated, 5 h; at 7.69 µM (top of the series) unless noted;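 also: ME-180 cervical cancer cells given 40 pM IL-6 alongside compound; SIE-controlled beta-lactamase reporter measured as 460/530 nm FRET emission ratio; % is scaled to controls: 0 for no effect and ±100 for the full control effect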
How it was run: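 Reporter line: ME-180 cervical carcinoma, SIE-beta-lactamase. Treatment: compound with 40 pM IL-6, 5 hrs, 37 C, in low-serum OPTI-MEM with 10 mM HEPES pH 7.3. Detection: 460/530 nm fluorescence.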

[4] = biological target: Glucocorticoid receptor (Homo sapiens) (UniProt P04150); assay: GR-EFC Redistribution (AID 451; calls by dose curve; also: potency is read from the fitted curve at half-maximal effect); conditions: CHO-K1 GR-EFC translocation, beta-gal luminescence, 2 h
Sequence of Glucocorticoid receptor (Homo sapiens) (P04150 whole entry, looked up, the tested form may be a part): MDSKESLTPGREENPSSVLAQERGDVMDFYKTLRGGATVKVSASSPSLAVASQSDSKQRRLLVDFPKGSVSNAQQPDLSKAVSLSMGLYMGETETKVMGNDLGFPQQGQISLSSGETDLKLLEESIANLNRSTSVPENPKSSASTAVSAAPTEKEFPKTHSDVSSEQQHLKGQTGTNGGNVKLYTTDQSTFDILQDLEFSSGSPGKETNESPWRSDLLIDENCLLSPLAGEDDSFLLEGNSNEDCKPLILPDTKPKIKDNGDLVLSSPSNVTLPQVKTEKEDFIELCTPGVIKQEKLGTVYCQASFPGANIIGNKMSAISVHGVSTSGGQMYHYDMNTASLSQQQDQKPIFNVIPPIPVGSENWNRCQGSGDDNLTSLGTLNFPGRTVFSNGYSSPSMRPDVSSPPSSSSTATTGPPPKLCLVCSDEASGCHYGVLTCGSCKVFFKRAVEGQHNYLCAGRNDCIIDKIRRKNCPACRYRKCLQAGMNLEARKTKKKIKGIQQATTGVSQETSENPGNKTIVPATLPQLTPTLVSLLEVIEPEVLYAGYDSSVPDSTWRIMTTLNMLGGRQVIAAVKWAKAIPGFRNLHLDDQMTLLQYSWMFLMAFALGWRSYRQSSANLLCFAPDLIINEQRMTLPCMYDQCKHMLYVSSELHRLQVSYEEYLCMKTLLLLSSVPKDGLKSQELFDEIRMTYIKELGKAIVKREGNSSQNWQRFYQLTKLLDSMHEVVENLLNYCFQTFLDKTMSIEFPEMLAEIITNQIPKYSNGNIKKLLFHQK
How it was run: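 Translocation of GR-ED fusion to nuclear EA restores b-gal, read by luminescence after 1 h room-temperature detection. Engineered CHO-K1 biosensor cells, 1,000/well, exposed 2 h at 37 C to titrations up to 46 uM final.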

[5] = biological target: Mitogen-activated protein kinase 10 (Mus musculus) (UniProt Q61831); assay: JNK3 AlphaScreen Assay (AID 530); conditions: JNK3 lysate, c-Jun phosphorylation; series mostly up to 57.1 µM;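 also: kinase came from lysate of stimulated human HepG2 cells; signal reports phosphorylation of biotinylated GST-cJun 1-79 at Ser73 with 10 µM ATP; % is scaled to controls: 0 for no effect and ±100 for the full control effect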
How it was run: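 Room-temperature AlphaScreen kinase assay; pre-activated HepG2 lysate as JNK3 source, biotin-GST-cJun(1-79) substrate, 10 uM ATP, compound 15 min preincubation.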

[6] = biological target: 3',5'-cyclic-AMP phosphodiesterase 4B (Homo sapiens) (UniProt Q07343); assay: qHTS Assay for Inhibitors of PDE-IV (AID 607; active = well fitted activation curve with a large enough effect in the main read-out, with a control signal flat, not every such curve was filed as active; also: % of control where 0% means no effect); conditions: HEK293 ACTOne CNG channel cells, membrane potential fluorescence; series mostly up to 22.9 µM
Sequence of 3',5'-cyclic-AMP phosphodiesterase 4B (Homo sapiens) (Q07343 whole entry, looked up): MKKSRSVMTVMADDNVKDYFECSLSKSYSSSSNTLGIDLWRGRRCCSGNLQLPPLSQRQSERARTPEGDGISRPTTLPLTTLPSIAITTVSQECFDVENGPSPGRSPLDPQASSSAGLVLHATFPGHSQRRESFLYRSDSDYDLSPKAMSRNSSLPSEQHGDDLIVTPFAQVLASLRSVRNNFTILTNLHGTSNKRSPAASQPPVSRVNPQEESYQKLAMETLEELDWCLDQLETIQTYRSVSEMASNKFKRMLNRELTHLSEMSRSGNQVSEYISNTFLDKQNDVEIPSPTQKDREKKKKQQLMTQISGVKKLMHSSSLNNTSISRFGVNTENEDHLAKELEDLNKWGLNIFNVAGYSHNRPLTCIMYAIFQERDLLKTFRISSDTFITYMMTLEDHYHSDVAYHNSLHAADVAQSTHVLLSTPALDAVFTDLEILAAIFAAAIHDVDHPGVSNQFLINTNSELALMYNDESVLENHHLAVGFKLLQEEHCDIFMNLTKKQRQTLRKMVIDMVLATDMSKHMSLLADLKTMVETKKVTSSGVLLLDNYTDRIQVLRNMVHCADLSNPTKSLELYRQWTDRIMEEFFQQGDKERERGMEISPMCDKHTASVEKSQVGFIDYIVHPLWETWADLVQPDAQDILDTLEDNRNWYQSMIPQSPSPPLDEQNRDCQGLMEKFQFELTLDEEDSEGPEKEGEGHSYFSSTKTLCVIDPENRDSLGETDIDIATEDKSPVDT
How it was run: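 Cell-based read-out of cAMP via a modified cyclic nucleotide-gated channel and membrane potential dye (535/590 nm) in HEK293 cells expressing PDE4 endogenously. Compounds tested up to 22.9 uM final; 100 uM RO 20-1724 reference.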

[7] = qHTS Assay for Lipid Storage Modulators (AID 1519; calls by dose curve); conditions: Drosophila S3 cells, BODIPY lipid droplet/cell ratio, laser cytometry, cells loaded with oleic acid; for activity change, negative = inhibition: at 57.5 µM (top of the series)
How it was run: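 Cells seeded at 5,000 per well were treated with compounds over a concentration series and loaded with oleic acid (400 uM, as added). Lipid droplet fluorescence (488 nm excitation, 500-530 nm channel) was read by laser-scanning cytometry and normalized to 20 uM Triacsin C.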

[8] = Primary qHTS for small molecule stabilizers of the endoplasmic reticulum resident proteome: Secreted ER Calcium Modulated Protein (SERCaMP) assay (AID 1508630; active = well fitted curve in the direction sought with a large enough effect; an effect the other way counts as inactive or inconclusive; also: % is scaled to controls: 0 for no effect and ±100 for the full control effect); conditions: SH-SY5Y GLuc-SERCaMP (Gaussia luciferase released on ER calcium loss) secretion, thapsigargin, luminescence; series mostly up to 38.4 µM
How it was run: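 GLuc-SERCaMP-expressing SH-SY5Y cells, pretreated 16 h with compound, are challenged with thapsigargin to empty ER calcium stores; after 4 h, coelenterazine is added directly to the medium and luminescence is imaged.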

[9] = qHTS Assay for Identification of Small Molecule Agonists for Hypoxia Response Element Signaling Pathway (AID 914; active = well fitted activation curve with a large enough effect in the signal ratio, with a control signal flat, not every such curve was filed as active; the % refers to the signal ratio; also: % of control where 0% means no effect); conditions: ME-180 (cervical carcinoma) HRE-bla reporter, beta-lactamase ratio, CoCl2, 17 h; activation: stronger effect = higher value
How it was run: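 Compounds in a titration series were added to ME-180 reporter cells alongside an EC50 level of CoCl2. After 17 hours, beta-lactamase activity was read as the 460nm/530nm emission ratio of CCF4, giving AC50 values.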

[10] = biological target: Cytochrome P450 2C9 (Homo sapiens) (UniProt P11712); assay: qHTS Assay for Inhibitors and Substrates of Cytochrome P450 2C9 (AID 883; active = well fitted curve in the direction sought with a large enough effect; an effect the other way counts as inactive or inconclusive; also: % is scaled to controls: 0 for no effect and ±100 for the full control effect; nearly all actives have a fitted effect of over 60% in size); conditions: recombinant CYP2C9, luciferin-H luminescence, 60 min; series mostly up to 57.1 µM
Sequence of Cytochrome P450 2C9 (Homo sapiens) (P11712 whole entry, looked up): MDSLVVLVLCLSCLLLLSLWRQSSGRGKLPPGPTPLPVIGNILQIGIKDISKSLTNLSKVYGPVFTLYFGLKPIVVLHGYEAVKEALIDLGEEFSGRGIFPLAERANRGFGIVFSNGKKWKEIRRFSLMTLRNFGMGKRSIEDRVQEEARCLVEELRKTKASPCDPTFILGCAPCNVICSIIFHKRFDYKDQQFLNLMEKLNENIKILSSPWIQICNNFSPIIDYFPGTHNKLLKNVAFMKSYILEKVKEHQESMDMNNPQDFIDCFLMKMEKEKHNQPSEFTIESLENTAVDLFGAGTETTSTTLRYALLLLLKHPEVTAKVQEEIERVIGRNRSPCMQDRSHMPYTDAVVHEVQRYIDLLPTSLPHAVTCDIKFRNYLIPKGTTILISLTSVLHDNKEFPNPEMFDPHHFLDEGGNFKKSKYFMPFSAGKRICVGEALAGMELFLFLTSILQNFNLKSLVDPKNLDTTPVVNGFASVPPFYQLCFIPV
How it was run: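 Luminescent read-out of deoxyluciferin hydroxylation, normalized to 57uM sulphaphenazole (AC100). Reaction: 10nM enzyme, 100uM Luciferin-H (equal to KM), 25mM KPO4, 10 min compound preincubation, then 60 min with NADPH regeneration, both at 37C.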

[11] = biological target: Cytochrome P450 3A4 (Homo sapiens) (UniProt P08684); assay: qHTS Assay for Activators of Cytochrome P450 3A4 (AID 885; active = well fitted curve in the direction sought with a large enough effect; an effect the other way counts as inactive or inconclusive; also: nearly all actives have a fitted effect of over 65% in size; also: potency is read from the fitted curve at half-maximal effect); conditions: recombinant CYP3A4, Luciferin-PPXE luminescence, 60 min; series mostly up to 57.1 µM
Sequence of Cytochrome P450 3A4 (Homo sapiens) (P08684 whole entry, looked up): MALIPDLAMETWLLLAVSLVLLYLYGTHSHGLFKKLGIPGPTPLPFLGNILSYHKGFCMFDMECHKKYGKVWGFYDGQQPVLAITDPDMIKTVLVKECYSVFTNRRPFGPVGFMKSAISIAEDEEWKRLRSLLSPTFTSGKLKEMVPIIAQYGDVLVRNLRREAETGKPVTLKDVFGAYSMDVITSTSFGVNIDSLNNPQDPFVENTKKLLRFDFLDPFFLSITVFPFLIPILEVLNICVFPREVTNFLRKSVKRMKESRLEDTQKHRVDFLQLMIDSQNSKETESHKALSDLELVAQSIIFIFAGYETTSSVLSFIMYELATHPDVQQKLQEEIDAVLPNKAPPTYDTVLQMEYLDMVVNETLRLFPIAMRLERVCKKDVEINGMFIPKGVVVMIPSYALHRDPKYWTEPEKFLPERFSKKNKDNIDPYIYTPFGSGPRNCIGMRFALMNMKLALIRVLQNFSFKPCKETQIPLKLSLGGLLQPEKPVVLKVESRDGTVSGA
How it was run: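 Signal was normalized against complete inhibition by 57 uM ketoconazole. The reaction used 20nM CYP3A4 with 25uM Luciferin-PPXE, 10-min compound preincubation and a 60-min NADPH-supported step at RT.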

[12] = biological target: Cytochrome P450 1A2 (Homo sapiens) (UniProt P05177); assay: p450-cyp1a2 (AID 410; calls by dose curve;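 also: -100% = full effect of reference inhibitor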); conditions: recombinant CYP1A2, luciferin-ME demethylation, luminescence; series mostly up to 57 µM
Sequence of Cytochrome P450 1A2 (Homo sapiens) (P05177 whole entry, looked up): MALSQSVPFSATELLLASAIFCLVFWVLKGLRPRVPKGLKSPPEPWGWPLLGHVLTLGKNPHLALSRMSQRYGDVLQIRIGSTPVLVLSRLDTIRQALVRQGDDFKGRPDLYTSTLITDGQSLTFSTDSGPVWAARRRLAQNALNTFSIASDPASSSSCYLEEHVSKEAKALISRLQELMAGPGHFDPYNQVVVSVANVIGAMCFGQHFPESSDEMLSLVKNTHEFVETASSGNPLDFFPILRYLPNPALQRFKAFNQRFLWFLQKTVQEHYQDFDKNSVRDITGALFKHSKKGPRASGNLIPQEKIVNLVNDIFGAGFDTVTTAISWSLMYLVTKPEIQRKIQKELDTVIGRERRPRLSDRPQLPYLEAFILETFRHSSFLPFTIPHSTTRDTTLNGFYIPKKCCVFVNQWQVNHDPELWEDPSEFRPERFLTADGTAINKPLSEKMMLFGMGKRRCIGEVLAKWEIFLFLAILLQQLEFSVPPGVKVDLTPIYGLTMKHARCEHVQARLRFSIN
How it was run: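 Inhibition was calculated relative to 57 uM furafylline (full inhibition). The reaction used human CYP1A2 at 20nM with Luciferin-ME at its Km, 100uM, driven by an NADPH-regenerating system for 60 min at room temperature.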

[13] = NFAT Signaling Pathway (AID 444); conditions: Jurkat NFAT-bla M1, carbachol, beta-lactamase ratio, 5 h; at 7.69 µM (top of the series) unless noted
How it was run: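 Read-out: CCF4 FRET ratio (460 nm/530 nm) after 1 h RT dye loading, used for %activity and AC50 from titration series. Cells: Jurkat NFAT-β-lactamase/M1 line, treated with compound plus 1 uM carbachol for 5 h, 37 °C.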

[14] = biological target: Cytochrome P450 3A4 (Homo sapiens) (UniProt P08684); assay: qHTS Assay for Inhibitors and Substrates of Cytochrome P450 3A4 (AID 884; active = well fitted curve in the direction sought with a large enough effect; an effect the other way counts as inactive or inconclusive; also: % is scaled to controls: 0 for no effect and ±100 for the full control effect; nearly all actives have a fitted effect of over 50% in size); conditions: recombinant CYP3A4, Luciferin-PPXE luminescence; series mostly up to 57.1 µM
How it was run: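 20 nM human CYP3A4 with 25 uM Luciferin-PPXE (at KM) in 200 mM KPO4, preincubated 10 min with compound; NADPH regeneration started a 60 min RT reaction. Luciferin detected by luminescence, normalized to 57 uM ketoconazole as full inhibition.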

[15] = biological target: Cytochrome P450 2D6 (Homo sapiens) (UniProt P10635); assay: qHTS Assay for Inhibitors and Substrates of Cytochrome P450 2D6 (AID 891; active = well fitted curve in the direction sought with a large enough effect; an effect the other way counts as inactive or inconclusive; also: potency is read from the fitted curve at half-maximal effect; nearly all actives have a fitted effect of over 60% in size); conditions: recombinant CYP2D6, luciferin-ME EGE luminescence; series mostly up to 57.1 µM
Sequence of Cytochrome P450 2D6 (Homo sapiens) (P10635 whole entry, looked up): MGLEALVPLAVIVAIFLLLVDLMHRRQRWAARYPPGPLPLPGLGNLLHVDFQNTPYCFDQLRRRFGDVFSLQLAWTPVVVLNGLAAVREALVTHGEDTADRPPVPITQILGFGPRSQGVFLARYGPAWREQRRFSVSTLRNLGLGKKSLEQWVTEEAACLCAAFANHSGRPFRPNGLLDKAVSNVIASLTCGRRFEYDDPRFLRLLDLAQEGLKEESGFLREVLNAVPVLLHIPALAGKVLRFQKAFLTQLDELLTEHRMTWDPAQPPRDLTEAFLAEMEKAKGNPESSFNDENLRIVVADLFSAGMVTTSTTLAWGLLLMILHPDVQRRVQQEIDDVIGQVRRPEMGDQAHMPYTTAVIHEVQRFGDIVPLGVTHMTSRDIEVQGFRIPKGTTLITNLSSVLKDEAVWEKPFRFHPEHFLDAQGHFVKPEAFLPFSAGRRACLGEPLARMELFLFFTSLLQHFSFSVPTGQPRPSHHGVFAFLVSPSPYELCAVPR
How it was run: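 Human CYP2D6 (5 nM) with 30 uM Luciferin-ME EGE (at Km) in 100 mM KPO4, compound preincubated 10 min, then NADPH regeneration system for 60 min at room temperature. Luciferin read by luminescence; normalized to 1.43 uM quinidine.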

[16] = measured here: cell count channel max response
[17] = measured here: lipid channel max response

N#Cc1ccc(CN2CCC3(CC2)CCN(C(=O)c2cccc(F)c2)CC3)cc1
9.63%: max response [7, 17]
7.59%: max response [7, 16]
inactive: Potency [1] > 11.4 µM | activity change, negative = inhibition [2] 3.84% | activity, negative = inhibition [3] 8.5% | Potency [4] > 46 µM | Potency [5] | Potency [6] | activity change, negative = inhibition [7] 1.66% | outcome [8]

O=C(c1cnccn1)N1CCC2(CCN(Cc3cc(C(F)(F)F)cc(C(F)(F)F)c3)CC2)CC1
13.6%: max response [7, 16]
inactive: Potency [1] > 11.4 µM | activity change, negative = inhibition [2] 6.25% | activity, negative = inhibition [3] -5.04% | Potency [4] > 46 µM | Potency [5] | Potency [6] | activity change, negative = inhibition [7] 2.5% | outcome [8]
15.1%: max response [7, 17]

O=C(c1ccncc1)N1CCC2(CCCN(Cc3nccs3)C2)CC1
11.6%: max response [7, 17]
inactive: Potency [1] > 11.4 µM | activity change, negative = inhibition [2] -14.3% | activity, negative = inhibition [3] 7.31% | Potency [4] > 46 µM | Potency [5] | Potency [6] | activity change, negative = inhibition [7] 6% | outcome [8]
2.79%: max response [7, 16]

O=C(c1cc(C(F)(F)F)cc(C(F)(F)F)c1)N1CCC2(CCCN(Cc3ccccc3)C2)CC1
4.9%: max response [7, 16]
inactive: Potency [1] > 11.4 µM | activity change, negative = inhibition [2] 15.8% | activity, negative = inhibition [3] -0.518% | Potency [4] > 46 µM | Potency [5] | Potency [6] | activity change, negative = inhibition [7] -0.673% | outcome [8]
5.21%: max response [7, 17]

O=C(c1cccc(F)c1)N1CCC2(CCCN(c3ccccn3)C2)CC1
9.06%: max response [7, 16]
21.3%: max response [7, 17]
inactive: Potency [1] > 11.4 µM | activity change, negative = inhibition [2] -14% | activity, negative = inhibition [3] -2.13% | Potency [4] > 46 µM | Potency [5] | Potency [6] | activation [9] -10.7% | activity change, negative = inhibition [7] 6.75% | outcome [8]

O=S(=O)(c1ccccc1)N1CCC2(CC1)CN(c1ccncc1)C2
0.397%: max response [7, 16]
inactive: Potency [1] > 11.4 µM | activity change, negative = inhibition [2] 0.671% | activity, negative = inhibition [3] 0.614% | Potency [4] > 46 µM | Potency [5] | Potency [6] | Potency [10] | Potency [11] | activity change, negative = inhibition [7] 2% | outcome [8]
-0.685%: max response [7, 17]

CS(=O)(=O)N1CCC2(CC1)CN(C(c1ccccc1)c1ccccc1)C2
active: Potency [11] 15.8 µM | Potency [15] 2.51 µM
-3.93%: max response [7, 17]
inactive: Potency [1] > 11.4 µM | Potency [12] | activity change, negative = inhibition [13] -0.932% | activity, negative = inhibition [3] -5.62% | Potency [4] > 46 µM | Potency [5] | Potency [6] | Potency [14] | activity change, negative = inhibition [7] -2.92% | outcome [8]
-5.26%: max response [7, 16]
